Screening data from PubChem.
aDG glyco up = increases alpha dystroglycan glycosylation; hit rate 0.22% among 360,000; activation, % at 10 µM; Pro5-aDG cells, alpha-DG glycosylation AlphaScreen (IIH6); 0% Pro5, 100% B10-LARGE cell signal;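 active means activation of at least 8% versus controls, or a plate z-score of at least 8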;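 further: Pro5 are CHO cells carrying HIG-tagged alpha-DG that lacks glycosylation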
COUP-TFII inh = inhibitors of human COUP-TFII (NR2F2); P24468; HEK293T NGFI-A luciferase reporter, luminescence; inhibition, % at 8.6 µM; hit rate 0.7% among 370,000;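 active means inhibition above a per-plate cutoff, mean inhibition of test wells between control levels plus 3 SD, cut at about 38% in these data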;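 further: cells cotransfected with COUP-TFII expression vector driving the NGFI-A reporter; 0% = median of COUP-TF2 test wells and 100% = reporter-only cells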
Target sequence (P24468 whole entry, looked up): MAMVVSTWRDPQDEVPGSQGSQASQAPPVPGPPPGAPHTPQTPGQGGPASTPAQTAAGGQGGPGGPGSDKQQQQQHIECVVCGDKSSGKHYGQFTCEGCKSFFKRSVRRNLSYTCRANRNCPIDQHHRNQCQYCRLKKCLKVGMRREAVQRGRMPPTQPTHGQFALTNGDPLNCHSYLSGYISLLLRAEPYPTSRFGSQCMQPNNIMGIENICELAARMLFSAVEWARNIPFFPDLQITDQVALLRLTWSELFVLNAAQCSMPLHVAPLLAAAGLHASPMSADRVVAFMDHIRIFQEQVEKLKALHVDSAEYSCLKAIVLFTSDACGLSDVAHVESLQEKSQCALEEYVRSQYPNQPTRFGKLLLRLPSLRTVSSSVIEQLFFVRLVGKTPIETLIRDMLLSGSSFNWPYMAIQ
HIV Env fusion = HIV envelope-mediated fusion inhibition | HeLa-JRFL Env/CEM21 cell fusion, luciferase | inhibition, % at 12.3 µM | hit rate 1.1% among 360,000 | AID 651610;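 active means mean replicate inhibition score of at least 50 and every replicate individually at or above 50; inconclusive means only one of the two criteria met; inactive means mean below 50 and not all replicates reaching 50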;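 further: 0% = plate neutral controls and 100% = maraviroc near 300 nM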
GalR3 antagonist = human GalR3 antagonism; AID 651719; HEK293 GalR3-CNG cAMP membrane potential fluorescence; galR3 body fused to GalR1 C-terminus; O60755; inhibition, % at 3 µM; hit rate 0.44% among 360,000;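 active means inhibition above the screen-wide average plus 3 SD, cut at about 13% in these data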;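 further: forskolin and galanin both at EC90 stimulate the cells; cAMP rise reported by CNG channel membrane potential dye signal; 0% = forskolin plus galanin with DMSO and 100% = forskolin alone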
Target sequence (O60755 1-299 limits assumed): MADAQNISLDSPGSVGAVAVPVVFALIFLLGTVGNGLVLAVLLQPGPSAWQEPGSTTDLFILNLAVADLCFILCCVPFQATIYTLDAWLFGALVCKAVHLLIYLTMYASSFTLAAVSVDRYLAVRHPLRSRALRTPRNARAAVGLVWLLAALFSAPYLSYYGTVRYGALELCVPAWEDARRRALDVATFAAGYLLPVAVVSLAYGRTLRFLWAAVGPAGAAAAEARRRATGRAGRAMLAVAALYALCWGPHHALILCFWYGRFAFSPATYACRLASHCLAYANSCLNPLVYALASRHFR
Gli-Sufu block = antagonists of Gli-Sufu signaling. Sufu-KO-LIGHT fibroblasts, Gli luciferase reporter luminescence. inhibition, % at 5 µM. hit rate 0.74% among 340,000. AID 588413;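 active means inhibition above about 55%, limit read from the data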;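 further: 0% = DMSO-treated cells and 100% = wells with medium but no cells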
An asterisk follows results filed as active; [ ] = remark or other dose. In the library only some 2.1% were active in any assay of this set; here they are far more common.

How did N#C/C(=C\c1ccc(-c2ccc(F)cc2)o1)C(=O)Nc1nc(-c2cccs2)cs1 do in these assays?
aDG glyco up: 0.1; COUP-TFII inh: 0.8; HIV Env fusion: -16.5; GalR3 antagonist: -1.4; Gli-Sufu block: -4.0

How did CN(CC(=O)Nc1ccc(F)c(F)c1)S(=O)(=O)c1cccs1 do in these assays?
aDG glyco up: 0.0; COUP-TFII inh: -2.5; HIV Env fusion: -9.1; GalR3 antagonist: -0.2; Gli-Sufu block: -15.8

How did Cc1c(C)c2cccnc2c2ncccc12 do in these assays?
aDG glyco up: 0.8; Gli-Sufu block: 91.6*

What do the screens show for `C[C@H]1CCCCO[C@@H](CN(C)C(=O)C2CCCCC2)[C@@H](C)CN([C@@H](C)CO)C(=O)c2cc(NC(=O)C3CCCCC3)ccc2O1`?
HIV Env fusion: -28.6[16.7 µM]

What do the screens show for `CCN1[C@H](C(=O)NCCc2cn(C)cn2)[C@@H](CO)[C@@H]2Cn3c(ccc(-c4ccc(F)cc4)c3=O)[C@@H]21`?
HIV Env fusion: -11.9[16.7 µM]

Results for COc1ccccc1CNC(=O)[C@H](C)NC(=O)[C@@H]1Cc2ccccc2CN1 ?
aDG glyco up: 0.2; COUP-TFII inh: -16.1; HIV Env fusion: 3.4; GalR3 antagonist: 8.8; Gli-Sufu block: -3.5

How did COc1cccc(S(=O)(=O)N(C)C[C@@H]2Oc3cc(C4=CCCCC4)ccc3S(=O)(=O)N([C@@H](C)CO)C[C@@H]2C)c1 do in these assays?
HIV Env fusion: 55.0*[16.7 µM]

How did COc1ccc(S(=O)(=O)Nc2ccc3c(c2)CC(=O)N([C@@H](C)CO)C[C@H](C)[C@H](CN(C)S(=O)(=O)c2ccccc2)O3)cc1 do in these assays?
HIV Env fusion: 66.0*[16.7 µM]

How did CN1CCC(=C2c3ccccc3CCc3sccc32)CC1 do in these assays?
aDG glyco up: 0.2; Gli-Sufu block: 34.8

How did Cc1cccc(CN2CCSCCS2(=O)=O)c1 do in these assays?
COUP-TFII inh: -16.5; HIV Env fusion: 61.1*; GalR3 antagonist: -6.9

Results for O=C1OCC2=C1C(c1ccc(F)cc1)c1cc3c(cc1N2)OCCO3 (stereo not given) ?
aDG glyco up: -0.2; COUP-TFII inh: -82.6; HIV Env fusion: -66.7; GalR3 antagonist: -2.8; Gli-Sufu block: 57.0*

Results for COc1ccc(C(=O)NCC(=O)N2CCCCC2)cc1OC ?
aDG glyco up: -0.2; COUP-TFII inh: -4.9; HIV Env fusion: 1.3; GalR3 antagonist: 2.6; Gli-Sufu block: -5.1

How did O=[N+]([O-])c1cccc(NC(=S)Nc2nc(-c3ccccc3Cl)cs2)c1 do in these assays?
aDG glyco up: 3.5; COUP-TFII inh: -8.4; HIV Env fusion: 97.0*; GalR3 antagonist: -3.1; Gli-Sufu block: -42.3

What do the screens show for `CCCNC(=O)N(C)C[C@H]1Oc2ncc(-c3ccc(F)cc3)cc2C(=O)N([C@@H](C)CO)C[C@H]1C`?
HIV Env fusion: 8.8[16.7 µM]

What do the screens show for `COc1ccc(NCc2nnc(SCC(=O)Nc3ccc(OC)cc3)n2C)cc1`?
aDG glyco up: -0.3; COUP-TFII inh: 4.4; HIV Env fusion: 5.4; GalR3 antagonist: -5.2; Gli-Sufu block: -14.5

Results for C[C@H](CO)N1C[C@H](C)[C@@H](CN(C)S(=O)(=O)c2ccccc2)Oc2ncc(/C=C/c3ccccc3)cc2C1=O ?
HIV Env fusion: 11.9[16.7 µM]

Results for CC[C@]12c3[nH]c4ccccc4c3CCN1C(=O)C(CC(=O)NCC13CC4CC(CC(C4)C1)C3)C[C@@H]2C(=O)N1CCN(C(=O)C2CC2)CC1 (stereo not given in full) ?
aDG glyco up: 0.6; COUP-TFII inh: 7.5; HIV Env fusion: 99.7*; GalR3 antagonist: -7.8; Gli-Sufu block: 9.9

Results for O=C(C[C@H]1CC[C@@H]2[C@H](COC[C@@H](O)CN2Cc2ccc(F)cc2)O1)NCc1ccncn1 ?
HIV Env fusion: 2.6[16.7 µM]

Results for C[C@@H]1CN([C@H](C)CO)C(=O)c2cc(NC(=O)Nc3ccccc3)ccc2O[C@@H]1CN(C)S(=O)(=O)c1ccccc1 ?
HIV Env fusion: 74.8*[16.7 µM]

Results for CNC[C@@H]1Oc2ccc(NS(=O)(=O)c3cn(C)cn3)cc2CC(=O)N([C@H](C)CO)C[C@@H]1C ?
HIV Env fusion: -5.7[16.7 µM]

How did COc1ccc(S(=O)(=O)N(C)C[C@@H]2Oc3ccc(NC(=O)Nc4ccc5c(c4)OCO5)cc3C(=O)N([C@H](C)CO)C[C@@H]2C)cc1 do in these assays?
HIV Env fusion: 75.5*[16.7 µM]

What do the screens show for `c1ccc(Cc2cnc(N3CCN(Cc4csc5ccccc45)CC3)nc2)cc1`?
COUP-TFII inh: 17.1; HIV Env fusion: 77.0*; GalR3 antagonist: -5.7

How did COc1ccc(C(O)(CCC(C)C)C(CN2CCOCC2)c2ccc(Cl)cc2)cc1 (stereo not given) do in these assays?
aDG glyco up: 0.2; COUP-TFII inh: 14.0; HIV Env fusion: inconclusive; GalR3 antagonist: -13.1; Gli-Sufu block: 7.2

Results for COc1ccc(S(=O)(=O)N(C)C[C@@H]2Oc3ccc(NS(=O)(=O)c4ccc(F)cc4)cc3CC(=O)N([C@H](C)CO)C[C@H]2C)cc1 ?
HIV Env fusion: -4.6[16.7 µM]

How did O=C(C[C@@H]1C[C@@H]2c3cc(NC(=O)Nc4ccc(F)cc4)ccc3O[C@@H]2[C@@H](CO)O1)NC1CCCC1 do in these assays?
HIV Env fusion: 16.2[16.7 µM]

Results for COC(=O)CN1C(c2cccc(Cl)c2)=Nc2ccc(Cl)cc2C1c1ccccc1 (stereo not given) ?
aDG glyco up: 0.3; COUP-TFII inh: 2.8; HIV Env fusion: 56.0*; GalR3 antagonist: -9.9; Gli-Sufu block: 15.2

What do the screens show for `O=C(C[C@H]1C[C@@H]2c3cc(NC(=O)C4CCOCC4)ccc3O[C@@H]2[C@H](CO)O1)NCc1cccc(F)c1`?
HIV Env fusion: 27.3[16.7 µM]

What do the screens show for `O=C(C[C@@H]1CC[C@H](NC(=O)c2cccc(F)c2)[C@H](CO)O1)NCCN1CCCC1`?
HIV Env fusion: 1.9[16.7 µM]

What do the screens show for `CCCNC(=O)N1CC2(CCN(Cc3cccc(F)c3)CC2)c2c([nH]c3cc(OC)ccc23)[C@H]1CO`?
HIV Env fusion: 29.3[16.7 µM]

What do the screens show for `C[C@@H]1CN([C@@H](C)CO)C(=O)c2cccc(NC(=O)C3CC3)c2O[C@H]1CN(C)S(=O)(=O)c1cn(C)cn1`?
HIV Env fusion: -4.4[16.7 µM]
